# Bioassay records from PubChem.
# Rows were chosen to be rich in hits. Some 2.6% of all compounds tested hit in one or more screens of this group.
# Jurkat NFkB inh – inhibitors of induced NF-kB luciferase reporter, primary screen, TCR NF-kB activation inhibitor project, cell-based, luminescence, uHTS; inhibition, % at 4 µM; Jurkat, PMA/ionomycin-induced NF-kB luciferase reporter; AID 435003, 2010; actives 0.53% (n = 330,000); in the data active = inhibition above about 50%
# Gli-Sufu block – Gli-Sufu pathway antagonists, primary screen, luciferase luminescence, Sufu-KO-LIGHT cells, uHTS | inhibition, % at 5 µM | actives 0.74% (n = 340,000) | Sufu-KO-LIGHT fibroblasts, Gli luciferase reporter luminescence;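 active = inhibition above about 55%, limit read from the data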;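 also: 0% = DMSO-treated cells and 100% = wells with medium but no cells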
# 697 NFkB inh – inhibitors of PMA/ionomycin-induced NF-kB reporter, 697 cells, primary screen, B-cell NF-kB inhibitor project, cell-based, luminescence, uHTS | 697 B-cell NF-kB luciferase reporter, 16 h | inhibition, % at 4 µM | actives 0.33% (n = 330,000) | AID 435022, 2010; in the data active = inhibition above about 35%
# Cardio protect – cardioprotection against H2O2-induced cell death, primary screen, uHTS, H9c2 cells, ATPLite luminescence | H9c2 cardiomyocytes, H2O2 injury protection, 2 h | actives 0.63% (n = 360,000) | protection from H2O2 cell death, % at 20 µM;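 active = compounds giving at least 50% protection of heart cells from peroxide-induced death in the single-dose screen, raw or plate-pattern-corrected value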;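 also: 0% = DMSO wells with peroxide and 100% = DMSO wells without peroxide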
# COUP-TFII inh – NR2F2 transcriptional activity inhibitors, primary screen, cell-based, luciferase reporter, HEK293T, luminescence | actives 0.7% (n = 370,000) | HEK293T NGFI-A luciferase reporter | inhibition, % at 8.6 µM;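 active = inhibition above a per-plate cutoff, mean inhibition of test wells between control levels plus 3 SD, cut at about 38% in these data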;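 also: cells cotransfected with COUP-TFII expression vector driving the NGFI-A reporter; 0% = median of COUP-TF2 test wells and 100% = reporter-only cells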
# Target sequence (P24468 whole entry, looked up): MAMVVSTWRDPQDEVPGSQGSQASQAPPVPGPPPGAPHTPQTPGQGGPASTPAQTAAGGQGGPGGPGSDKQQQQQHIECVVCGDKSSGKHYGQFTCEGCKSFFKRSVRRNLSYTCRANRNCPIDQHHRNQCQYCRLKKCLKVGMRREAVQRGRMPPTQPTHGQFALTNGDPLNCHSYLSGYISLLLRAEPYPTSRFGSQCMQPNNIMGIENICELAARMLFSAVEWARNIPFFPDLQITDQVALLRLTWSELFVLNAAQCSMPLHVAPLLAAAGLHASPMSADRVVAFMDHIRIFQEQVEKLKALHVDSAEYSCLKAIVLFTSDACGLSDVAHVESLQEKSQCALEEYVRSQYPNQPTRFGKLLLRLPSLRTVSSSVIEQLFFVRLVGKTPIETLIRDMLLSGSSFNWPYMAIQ
# H9c2 TAG inh – inhibitors of triacylglycerol accumulation, primary screen, cell-based, uHTS, fluorescence, H9c2 | actives 0.66% (n = 230,000) | H9c2 cells, Nile Red lipid (TAG) fluorescence; cells loaded with 200 µM oleic acid | inhibition, % at 12.5 µM;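 active = pattern-corrected inhibition of lipid staining of at least 50% with the nuclear-stain viability signal not falling by more than 50%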;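 also: 0% = DMSO wells and 100% = triacsin C control wells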
# Jurkat NFkB conf – PMA/ionomycin-induced NF-kB reporter inhibitors, Jurkat retest, confirmation, T-cell NF-kB inhibitor project, cell-based, luminescence, single concentration; shares compounds with Jurkat NFkB inh; actives 27% (n = 2,700); Jurkat NF-kB luciferase, 16 h; AID 435020, 2010; inhibition, % at 4 µM;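 active = inhibition reaching about 45% at 4 µM in either replicate, limit read from the data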;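 also: plate controls were PMA/ionomycin stimulated DMSO wells for no effect and unstimulated DMSO wells for full effect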
# 697 NFkB conf – PMA/ionomycin-induced NF-kB reporter inhibitors, 697 retest, confirmation, B-cell NF-kB inhibitor project, cell-based, luminescence, single concentration; shares compounds with 697 NFkB inh; 697 B-cell NF-kB luciferase, 16 h; inhibition, % at 4 µM; actives 35% (n = 2,000); in the data active = inhibition mostly above about 28%, no sharp cut-off; inactive = mostly below about 22%
# Gli antag conf – Gli-SUFU pathway antagonists, confirmation, single concentration, luciferase luminescence, Sufu-KO-LIGHT cells; shares compounds with Gli-Sufu block; Gli luciferase reporter; inhibition, % at 5 µM; actives 40% (n = 2,500); AID 602428, 2012;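 active = mean inhibition at 5 µM reaching about 45%, limit read from the data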;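 also: plate controls were DMSO-treated cells for no effect and wells lacking cells for full effect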
# Gli cytotox – cytotoxicity in Sufu-KO-LIGHT cells, confirmation, cytotoxicity control for Gli-SUFU antagonist project, cell-based, ATP luminescence, single concentration; cytotoxicity, % at 5 µM; actives 32% (n = 2,500); AID 651994, 2013; shares compounds with Gli-Sufu block;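 active = mean cytotoxicity at 5 µM above about 25%, limit read from the data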;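 also: cells exposed to compound overnight for roughly 16 to 18 hours; plate controls were DMSO wells with cells for no effect and medium without cells for full effect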
# Wnt3a cs – Wnt3a reporter signal inhibition, confirmation, counter-screen for Gli-SUFU antagonist project, Wnt-LIGHT cells, luminescence, single concentration | inhibition, % at 6.25 µM | shares compounds with Gli-Sufu block | Wnt3a-driven luciferase reporter | actives 20% (n = 2,500);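 active = mean inhibition above about 25%, limit read from the data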
# * hit, by the source's call; i = inactive; / = not tested or not shown.
SMILES,Jurkat NFkB inh,Gli-Sufu block,697 NFkB inh,Cardio protect,COUP-TFII inh,H9c2 TAG inh,Jurkat NFkB conf,Gli antag conf,Gli cytotox,Wnt3a cs,others
O=C(/C=C/c1ccco1)Nc1ccc2c(c1)OCCO2,-160,-132,-208,-19,-50,-1,-58,/,/,/,
COc1ccc(N2CCc3c(C)nc4c(OC)cc(OC)cc4c32)cc1,51*,54,-24,-26,-12,39,10,27,5,-42,
O=C(Nc1nc2ccccc2[nH]1)c1ccccc1,-163,7,-292,-26,-20,-4,-61,/,/,/,697 NFkB conf=-179
C(=N\Nc1nc(Nc2ccccc2)nc(N2CCOCC2)n1)/c1c[nH]c2ccccc12,82*,36,60*,/,-26,/,-3,/,/,/,697 NFkB conf=49*
CC1(C)CC(=O)c2c(O)cc(OCc3ccc(Br)cc3)cc2O1,-153,96*,-137,-12,-41,/,-68,-40,22,-123,
CCn1ncc(C2=NOC(C(=O)NCc3ccc(Cl)cc3)C2)c1C (stereo not drawn),74*,50,-60,-8,-31,/,50*,50*,45*,1,
O=C(Nc1ccc2ccccc2c1)c1ccc(Cl)cc1,-215,-113,-476,-10,-45,/,-126,/,/,/,697 NFkB conf=-486
CCN(C[C@H]1N[C@@](CC)(C(=O)OC)[C@H]2C(=O)N(Cc3ccccc3)C(=O)[C@@H]12)S(=O)(=O)c1ccc(-c2ccccc2)cc1,10,-3,7,-5,-1,45,/,/,/,/,
CCCNC(=O)c1ccc(N2CCC3(CC2)CC(c2ccccc2)=NO3)c(NC(=O)c2cccc(C)c2)c1,25,52,-25,10,10,-4,/,25,15,-108,
CCOC(=O)C(C)Oc1cccc2c(=O)n(CC(=O)NCc3ccccc3)ccc12 (stereo not drawn),72*,58*,-17,6,-69,19,57*,48*,55*,6,
Cc1cc(/C=N/n2cnnc2)c(C)n1-c1ccc(OCc2ccc(Cl)cc2Cl)cc1,70*,82*,40*,-33,/,-4,32,82*,35*,68*,697 NFkB conf=13
Cc1cc(C)nc(CCNC(=O)CC2C(=O)NCCN2Cc2ccccc2)n1 (stereo not drawn),4,52,-7,3,-17,/,/,21,-4,2,
c1ccc(-c2ccc(-c3nc(-c4ccncc4)no3)cc2)cc1,-94,-82,-301,-16,-38,/,/,/,/,/,697 NFkB conf=-260
CCN(CC)S(=O)(=O)c1cc(NC(=O)CNc2cccc(S(=O)(=O)N3CCCC3)c2)ccc1C,57*,72*,28,-20,/,-17,60*,66*,31*,19,
Clc1ccc(-c2cc(-c3ccccc3)on2)cc1,-173,-98,-210,-9,-24,-3,-92,/,/,/,
CC(C)(C)c1nnc(N/N=C/c2ccccc2O)n(N)c1=O,56*,61*,-40,52*,14,/,73*,71*,51*,55*,
Cc1cc(NC(=O)CSc2ccc(-c3nc4cc(C)c(C)cc4[nH]3)cn2)no1,-175,97*,-32,-7,/,/,-86,21,27*,-206,
